Assay outcomes deposited in PubChem by National Center for Advancing Translational Sciences (NCATS).
Shiga toxin inh: A qHTS for Small Molecule Inhibitors of Shiga Toxin; Vero cells, Shiga toxin protein synthesis inhibition reporter; inhibition, % at 38.7 µM; 9.2% of 290,000 active; in the data active means inhibition mostly above about 28%, no sharp cut-off; inactive means mostly below about 43%; further: 0% is about no effect
Pf growth 48h: Primary qHTS for delayed death inhibitors of the malarial parasite plastid, 48 hour incubation. P. falciparum luciferase growth in erythrocytes, 48 h. 5.9% of 310,000 active. Potency, µM (doses to about 28.7 µM), without a hit: top-dose activity change, negative = inhibition, most hits filed as inhibitors. AID 504832, 2011; further: potency means the concentration at half of the fitted maximal effect; on the % scale 0 is the no-effect control and ±100 the full control effect
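Here the parasites carry a stable luciferase gene and grow inside erythrocytes in Albumax-based RPMI medium with compound for one erythrocytic cycle. Activity is scored as loss of luminescent signal.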
Cycloheximide cs: Cycloheximide Counterscreen for Small Molecule Inhibitors of Shiga Toxin. cell reporter, cycloheximide protein synthesis inhibition counterscreen. 12% of 300,000 active. max response, %; in the data active means max response mostly above about 13%, no sharp cut-off; inactive means mostly below about 14%; further: read at 38.3 µM for the half of the compounds with a filed dose; 0% is about no effect
Pf growth 96h: Primary qHTS for delayed death inhibitors of the malarial parasite plastid, 96 hour incubation; P. falciparum luciferase reporter growth, 96 h; Potency, µM (doses to about 28.7 µM), inactives show at the top dose activity change, negative = inhibition, hits mostly inhibitors; 6.9% of 320,000 active; AID 504834, 2011; further: potency means the concentration at half of the fitted maximal effect; on the % scale 0 is the no-effect control and ±100 the full control effect
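Two parasite generations (96 h, 37 C, 5% CO2) of compound exposure in infected erythrocytes (0.05% parasitemia, 2% hematocrit). Luciferase-reporter P. falciparum; decreased luminescence indicates inhibited growth, aimed at apicoplast-acting delayed death.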
LmPK inhibitor: qHTS Assay for Inhibitors of Leishmania Mexicana Pyruvate Kinase (LmPK) | purified LmPK, Kinase-Glo ATP luminescence, 1 h | Potency, µM (series often up to 57.5 µM), for the others: at the top dose activity change, negative = inhibition, actives largely listed as inhibitors | 0.37% of 290,000 active | AID 1721, 2009; further: potency means the concentration at half of the fitted maximal effect; on the % scale 0 is the no-effect control and ±100 the full control effect
Target sequence (Q27686 whole entry, looked up): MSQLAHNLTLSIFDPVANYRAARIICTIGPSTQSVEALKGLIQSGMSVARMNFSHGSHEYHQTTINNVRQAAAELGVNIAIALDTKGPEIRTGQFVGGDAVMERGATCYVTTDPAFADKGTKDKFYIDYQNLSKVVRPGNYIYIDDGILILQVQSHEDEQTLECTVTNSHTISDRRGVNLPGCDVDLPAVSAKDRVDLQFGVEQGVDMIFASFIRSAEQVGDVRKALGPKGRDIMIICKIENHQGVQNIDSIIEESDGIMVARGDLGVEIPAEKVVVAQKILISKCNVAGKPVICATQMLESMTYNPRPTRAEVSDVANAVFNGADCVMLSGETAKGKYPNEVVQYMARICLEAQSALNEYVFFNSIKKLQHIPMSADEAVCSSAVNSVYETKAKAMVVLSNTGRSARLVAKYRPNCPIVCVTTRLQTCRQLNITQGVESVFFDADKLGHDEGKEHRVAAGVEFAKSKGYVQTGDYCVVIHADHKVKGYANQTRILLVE
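ATP generated from ADP (0.1 mM) and PEP (0.5 mM) by 0.1 nM LmPK over 1 h at room temperature (pH 7.2 imidazole buffer) was detected by coupled luciferase luminescence. Values were normalized to uninhibited and no-enzyme wells.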
The depositor's hits bear a star; ? = inconclusive; / = no result given; + = active, no number. Rows were chosen to be rich in hits. Some 22% of all compounds tested hit in one or more screens of this group. Unless noted, the call rests on the fitted dose curve; in most records, active means well fitted inhibition curve with a large enough effect; inconclusive means small, poorly fitted or top-dose-only effect, or another doubt; inactive means no such curve, though single readings can be large or run the other way.

SMILES	Shiga toxin inh	Pf growth 48h	Cycloheximide cs	Pf growth 96h	LmPK inhibitor
O=C(c1cc(COc2ccc(F)c(F)c2)on1)N1CCN(C2CCCCC2)C(=O)C1	59	?	31*	-15%	5%
CCOc1cccc(OCCCOc2ccccc2)c1	13	/	15*	-3%	-1%
Cc1ccccc1NC(=O)COC(=O)CC1CCCC1	/	54%	/	64%	/
O=C(CSc1ccc(Cl)cc1)Nc1ccc(-c2nc3ccccc3[nH]2)cc1	24	4.1µM*	-2	10%	1%
COc1ccc(NC(=O)c2cc(-c3cccs3)on2)cc1	73*	109%	29*	-78%	-3%
CC(OC(=O)c1nn(C)c(=O)c2ccccc12)C(=O)Nc1ccc(S(N)(=O)=O)cc1 (configuration not stated)	/	-29%	/	-5%	/
CCn1cc([N+](=O)[O-])c(C(=O)N2N=C(c3ccccc3)CC2c2ccc([N+](=O)[O-])cc2)n1 (configuration not stated)	20	13µM*	15	?	0%
Cc1cccc(-c2nnc(SCC(=O)C(C)(C)C)n2C)c1	73*	?	37*	1%	4%
COc1ccc2nc(NC(=O)c3c(C)noc3C)sc2c1	/	184%	/	152%	/
Cc1nn(C(C)C(=O)NCc2ccccc2Cl)c(=O)c2c1sc1ccccc12 (configuration not stated)	21	4%	4	/	0%
Cc1ccc(CNC(=O)C2CCN(S(=O)(=O)c3c(C)noc3/C=C/c3ccco3)CC2)cc1	9	/	5	6.6µM*	7%
CC(=O)Nc1cc(C(=O)OCC(=O)c2ccccc2)ccc1C	+	153%	35*	202%	0%
COCCCNC(=S)NNC(=S)Nc1cccc(Cl)c1	90*	?	28*	-10%	3%
CN(C)c1ccc(C(=O)c2ccc(O)cc2O)cc1	54*	250%	29*	352%	-20%
Cc1ccccc1NC(=O)c1ccc(CSc2ncccn2)cc1	7	16%	3	?	?
Cc1cccc(NS(=O)(=O)c2cn(C)c(=O)n(C)c2=O)c1C	-2	42%	-1	35%	-1%
N[C@@H](Cc1ccccc1)C(=O)N1CCC(C(=O)N[C@@H](Cc2c[nH]c3ccccc23)C(=O)O)CC1	3	7%	-3	45%	1%
CC(C)c1ccc(NC(=S)N2CCCC2)cc1	156*	80%	61*	-8%	-2%
O=C(CSc1nncs1)Nc1ccc(N2CCCCC2)cc1	/	261%	/	232%	/
CCCC(c1nnnn1CCOC)N1CCN(c2nc3ccccc3s2)CC1 (configuration not stated)	14	?	4	-29%	-7%
CC1=NN(c2ccc(Cl)cc2)C(=O)C1	-9	-15%	1	2%	3%
CCOc1ccc(C(=O)NCC(=O)N2CCC3(CC2)NCCc2[nH]cnc23)cc1	3	1%	-2	18%	4%
Cc1ccc(C(=O)NCCn2c(N)c(C#N)c3nc4ccccc4nc32)cc1	-19	?	-4	?	1%
Cc1ccc(S(=O)(=O)N2C(=O)[C@@H]3Cc4ccccc4CN3C2=O)cc1	-11	29%	9	2%	?
COc1ccc(C2Nc3ccccc3NC3=C2C(=O)CC(C)(C)C3)cc1 (configuration not stated)	84*	6%	48*	16%	2%
SMILES	Shiga toxin inh	Pf growth 48h	Cycloheximide cs	Pf growth 96h	LmPK inhibitor
COc1ccc(N2CCN(CCCNC(=O)Nc3ccccc3)CC2)cc1	32	/	3	-1%	7%
C(#Cc1ccccc1)C[N+]1(CC#Cc2cccc3ccccc23)CCCC1	7	2.6µM*	-2	?	0%
O=C1c2ccccc2C(=O)N1Cc1ccc2c(c1)OCO2	-18	10%	8	/	-20%
O=C(COc1ccccc1Cl)NC(=S)Nc1ccccc1N1CCCC1	24	22%	2	10%	0%
O=C(NCc1cccnc1)c1cn(-c2ccccc2)nc1-c1ccccc1	20	53%	21*	31%	1%
C/C(=N\Nc1ccccn1)c1ccc(C(C)C)cc1	104*	?	47*	?	-3%
CCOC(=O)N1CCN(C(=O)c2ccc3c(SCC(=O)O)c4c(nc3c2)CCCC4)CC1	-9	-5%	-1	12µM*	0%
Cc1ccc(NC(=O)CCN2C(=O)c3ccccc3S2(=O)=O)cc1C	/	-77%	/	0%	/
COc1ccc(OCC(=O)N/N=C(\C)c2ccc(-n3ccnc3)cc2)cc1	43	11%	15	-23%	-1%
NC(=O)c1ccsc1NC(=O)COC(=O)c1ccccn1	/	3%	/	-11%	/
CCC(CC)C(=O)Nc1cccc(C(=O)NCCc2ccccc2)c1	105*	12%	19*	15%	0%
Cc1ccc(C)c(OCCCCn2ccnc2)c1	-14	/	-3	13µM*	5%
Cc1cc(NC(=O)Nc2ccccc2Cl)no1	64*	46%	27*	?	-9%
CCOC(=O)c1sc(NC(=S)NC(=O)CC(C)C)cc1C	49*	-4%	43*	68%	2%
COc1ccc(C(=O)c2coc3ccc(O)c(CN4CCOCC4)c23)cc1	38*	?	13*	-25%	7%
O=C(O)CNc1ncccc1[N+](=O)[O-]	-8	7%	-2	18%	1%
CCCn1c(SCC(=O)NC2CC2)nnc1-c1cccs1	-31	13%	-1	-18%	-14%
COc1ccc(-c2ccc(/C=C(\NC(=O)c3ccccc3)C(=O)N3CCOCC3)o2)cc1	-7	13µM*	-2	68%	-4%
CN1CCN(CCCc2c3c(cc4c2CCC4)CCC3)CC1	-5	9%	0	-9%	-4%
Cc1ccc(S(=O)(=O)N(C)C)cc1NC(=O)COC(=O)C1CC1	/	?	/	1%	/
COC(=O)c1sccc1N/N=C/c1cccc(Oc2ccccc2)c1	38*	205%	40*	18%	-25%
Cc1ccccc1NC(=O)c1nnn(-c2ccc3c(c2)OCCO3)c1N	80*	85%	53*	?	-8%
CCCOc1ccc(N2CC(C(=O)Nc3ccccc3C(=O)NCc3ccco3)CC2=O)cc1 (configuration not stated)	-11	9.3µM*	0	16%	6%
NC(N)=NN=C(/C=C/c1ccc([N+](=O)[O-])o1)/C=C/c1ccc([N+](=O)[O-])o1	/	2.4µM*	/	3µM*	/
Cc1cccc(/C(N)=N/OC(=O)c2ccc(Br)o2)c1	90*	134%	91*	55%	-23%
c1ccc(SCc2nc3ccccc3[nH]2)nc1	60*	44%	26*	/	-2%
COc1cc([N+](=O)[O-])ccc1-c1ccc(/C=N/NC(=O)c2ccccc2O)o1	15	2.6µM*	-1	?	4%
